Assay outcomes deposited in PubChem by National Center for Advancing Translational Sciences (NCATS).
Most compounds without a hit are left out; they make up all but 6% or so of the library.
D1 ag – agonists of human D1 dopamine receptor; P21728; HEK293 T-REx D1 cells, calcium flux, agonist mode; activation, % at 2 µM; 360,000 tested, 1% active; AID 504660; in the data active = activation above about 30%
Target sequence (P21728 whole entry, looked up): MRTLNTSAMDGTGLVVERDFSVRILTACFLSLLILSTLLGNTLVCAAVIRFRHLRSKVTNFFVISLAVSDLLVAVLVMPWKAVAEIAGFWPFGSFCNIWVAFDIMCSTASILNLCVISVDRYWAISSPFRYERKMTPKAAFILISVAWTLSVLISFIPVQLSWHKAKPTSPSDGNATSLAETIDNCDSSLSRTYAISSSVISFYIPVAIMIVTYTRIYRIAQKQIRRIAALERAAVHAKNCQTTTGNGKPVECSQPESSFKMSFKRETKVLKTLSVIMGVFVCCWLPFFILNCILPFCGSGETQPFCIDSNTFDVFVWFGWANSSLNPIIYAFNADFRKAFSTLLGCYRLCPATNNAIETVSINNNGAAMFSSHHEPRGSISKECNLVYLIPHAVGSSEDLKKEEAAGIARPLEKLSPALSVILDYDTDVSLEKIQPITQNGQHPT
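Inducible HEK293 T-REx D1 cells, force-coupled to calcium signalling, were plated at 4000 cells/well with tetracycline and held overnight at 30 C. After no-wash calcium dye loading, compound-evoked calcium rise over 180 s flagged agonists.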
D1 antagonist – human D1 dopamine receptor antagonism. HEK293 TREx D1 cells, calcium flux, dopamine EC80; stronger effect = lower value. 360,000 tested, 3.2% active. P21728. AID 504652. activity change, negative = inhibition, % at 10 µM; in the data active = activity change below about -30%
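After overnight tetracycline induction at 30 C, force-coupled D1 HEK293 cells took up a no-wash calcium dye at room temperature. Compounds were added and monitored 180 s, and the response to EC80 dopamine was then recorded.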
D1 PAM – enhances dopamine response at the human D1 receptor; HEK293 TREx D1 cells, calcium flux, dopamine EC20 potentiation; potentiation, % at 10 µM; 360,000 tested, 0.036% active; AID 504651; in the data active = potentiation above about 30%
DRD3 agonist – D3 dopamine receptor (human) agonism; 410,000 tested, 0.58% active; P35462; max activation, %; AID 652048; D3R DiscoveRx beta-arrestin cells, luminescence, 90 min; in the data active = max activation above about 30%
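Agonist-mode cell screen: cells plated at 1500/well and incubated overnight at 37 °C, then exposed to library compounds for 90 min at 37 °C. Detection reagent was added for 30–60 min at room temperature, and luminescence was read.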
Chronic BCR inh – blocks chronic active B-cell receptor signaling. ABC-DLBCL IkBa-CBG/CBR reporter, luminescence ratio, 4 h. 340,000 tested, 0.05% active. AID 493014. Potency, µM (top dose mostly 46.1 µM), hits mostly inhibitors; active = well fitted inhibition curve with a large enough effect in the signal ratio, with a control signal flat, not every such curve was filed as active; inconclusive = small, poorly fitted or top-dose-only effect, or effect the other way, or a change in a side signal; the % refers to the signal ratio
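Doxycycline induced both beetle luciferases in TMD8 lymphoma cells; IKK-driven degradation limits the IkappaBalpha-fused green signal, while red luminescence normalises for cell number and nonspecific effects. Compounds tested up to 46 uM, 4 hrs.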
D3 antag – antagonists of human D3 dopamine receptor | D3R cells, DiscoveRx beta-arrestin luminescence, antagonist mode; stronger effect = lower value | 360,000 tested, 2.5% active | max response, negative = inhibition, % | AID 652054 | P35462; in the data active = max response below about -50%; inconclusive = no clear call, values can overlap the other calls
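Cells plated overnight at 1500 cells/well, then exposed to library compounds with dopamine controls for 90 minutes at 37 degrees C. DiscoveRx reagent added for 30–60 minutes at room temperature; luminescence read, quantitative HTS format.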
Of the large screens only hits and unclear results are named; the others gave an inactive call.

COc1ccc(NC(=O)c2cnc3sccn3c2=O)cc1	D3 antag -52
COc1cccc(N(CC(=O)NC(C)(C)C)C(=O)C2CSC(=O)C2)c1 (configuration not stated)	none
Cc1cc(NC(=O)COC(=O)[C@H](Cc2c[nH]c3ccccc23)NC(=O)c2ccc(F)cc2)no1	D3 antag -51
O=C(CCN1CCCCCC1)c1ccccc1	none
Cc1ccc(-n2nc3c(N4CCCC(C(=O)NCCc5ccccc5)C4)nnc(C)c3c2C)cc1 (configuration not stated)	none (no result: Chronic BCR inh, D3 antag)
O=C(C1=C[C@H](c2ccc(C(F)(F)F)cc2)C[C@H](OCc2ccc(CO)cc2)O1)N1CCCCCCC1	D3 antag -72.3
O=C(NCc1ccc2c(c1)OCO2)C1CCN(Cc2cnn(-c3ccccc3)c2-n2cccc2)CC1	D3 antag inconclusive (no result: Chronic BCR inh)
CCOC(=O)c1cc(-c2ccc(C)cc2)n(CCC(=O)NCCc2ccc(C)cc2)c1C	none (no result: Chronic BCR inh, D3 antag)
CCc1cccc(C)c1NC(=O)c1cc(CN2CCCC2)on1	none (no result: Chronic BCR inh, D3 antag)
C=Cc1ccc(N=Cc2c(O)ccc3ccccc23)cc1	none
O=C(NC(c1ccccc1)c1ccsc1)C1CCN(Cc2ccc(Oc3ccccc3)cc2)CC1 (configuration not stated)	D3 antag -100 (no result: D1 ag, D1 antagonist, D1 PAM, Chronic BCR inh)
COc1cccc(-n2c(=O)c3c(C)c(C(=O)N(C)C)sc3n(Cc3ccc(F)cc3Cl)c2=O)c1	D1 antagonist -31 (no result: D3 antag)
C(=N\Nc1nc2ccccc2[nH]1)/c1c[nH]c2ccccc12	DRD3 agonist 46.6, Chronic BCR inh inconclusive
Cc1nnsc1NC(=O)OCCCl	none
O=C(Nc1ccccc1Cl)C1CCN(Cc2cnn(-c3ccccc3)c2-n2cccc2)CC1	Chronic BCR inh inconclusive, D3 antag -80
COc1cccc2c1O/C(=N\O)C(C(=O)Nc1cccc(Br)c1)C2 (configuration not stated)	Chronic BCR inh inconclusive, D3 antag -54
Cn1c(CN2CCCCC2)nc2cc(NS(=O)(=O)c3ccc(F)cc3)ccc21	D3 antag -73
CC(=O)c1ccc(N(CC(=O)NC2CCCC2)C(=O)CCC(=O)Nc2cc(C)on2)cc1	D1 antagonist -36
CN(CC(=O)Nc1ccc(F)c(Cl)c1)S(=O)(=O)c1cccc2nsnc12	D1 antagonist -34
O=C(/C=C/c1ccc(Cl)cc1Cl)N1CCN(c2ccccc2[N+](=O)[O-])CC1	none
CO/N=C(\C(=O)N[C@@H]1C(=O)N2C(C(=O)[O-])=C(C[n+]3ccc(N)n3CCO)CS[C@H]12)c1csc(N)n1	none (no result: D1 ag, D1 antagonist, D1 PAM, Chronic BCR inh, D3 antag)
CN1CCN(C(=S)Nc2ccc([N+](=O)[O-])cc2)CC1	D1 antagonist -33, D3 antag inconclusive
CCOC(=O)c1c(C)oc2nc(C)nc(NCc3ccccc3Cl)c12	none (no result: Chronic BCR inh, D3 antag)
CC(C)(C)OC(=O)Cc1nnc(C(C(=O)OCc2ccccc2)c2ccccc2)o1 (configuration not stated)	none (no result: DRD3 agonist, Chronic BCR inh, D3 antag)
COc1ccc(NS(=O)(=O)c2cccc(C(=O)N/N=C(\C)c3ccc(-n4ccnc4)cc3)c2)cc1	none
COC(=O)c1cccc(CN2C(=O)SC(Nc3ccc(Cl)cc3)C2=O)c1 (configuration not stated)	D1 antagonist -32 (no result: Chronic BCR inh, D3 antag)
CCCCSc1nnc2nc(C)cc(C)n12	Chronic BCR inh inconclusive, D3 antag -58
COc1cccc(Nc2nc(C#N)nc(NC3CCCC3)n2)c1	D1 antagonist -33 (no result: DRD3 agonist, Chronic BCR inh, D3 antag)
Cc1ccc2c(n1)sc1c(-c3ccc(Br)cc3)c(C#N)c(N)nc12	D1 antagonist -31.0, Chronic BCR inh inconclusive
COc1ccc(-c2csc(C(NC(C)=O)c3cccc(F)c3)n2)cn1 (configuration not stated)	none (no result: D1 ag, D1 antagonist, D1 PAM, Chronic BCR inh)
COCCCNC(=O)CCn1c(=O)c2ccccc2n(CC(=O)Nc2c(C)cc(C)cc2C)c1=O	none (no result: Chronic BCR inh, D3 antag)
CCOc1ccc(NC(=S)N=Nc2c(O)[nH]c3ccccc23)cc1	Chronic BCR inh inconclusive
O=C(/C=C/c1cccc([N+](=O)[O-])c1)NCc1ccc2c(c1)OCO2	none
COc1ccc(C23CC4CC(CC(C4)C2)C3)cc1C(=O)NCCN(C)C	D1 ag 39, Chronic BCR inh inconclusive
CCn1c(=O)cc(OCC(=O)N2CCN(c3ccc(OC)cc3)CC2)c2ccccc21	none (no result: Chronic BCR inh, D3 antag)
Cc1ccc(N=Nc2c(O)[nH]c3ccc(F)cc23)cc1	D1 ag 116.9, D1 antagonist -47.9, Chronic BCR inh inconclusive
CC(=O)N1CCC2(CC1)CC(=O)c1cc(OCC(=O)N3CCOCC3)ccc1O2	D1 antagonist -38, Chronic BCR inh inconclusive
Cc1c(NC(=O)c2cc(-n3cnnc3)ccc2Cl)cccc1-c1nc2ccccc2o1	D1 antagonist -44, Chronic BCR inh inconclusive
CC1CCc2c(cc(-c3ccccc3)n2-c2ccc(C(=O)NC(C)C)cc2)C1 (configuration not stated)	D1 antagonist -39 (no result: Chronic BCR inh, D3 antag)
COc1cccc2c1cc1c(=O)n(CC(=O)N3CCN(c4ccccc4F)CC3)nc(C)n12	none (no result: Chronic BCR inh, D3 antag)
CCc1ccc(OCC(=O)NC(NC(=S)Nc2ccccc2C)C(Cl)(Cl)Cl)cc1 (configuration not stated)	Chronic BCR inh inconclusive, D3 antag -57
CC(NC(=O)C1CCN(CCOc2ccc(Cl)cc2)CC1)c1cccc2ccccc12 (configuration not stated)	D3 antag -53 (no result: D1 ag, D1 antagonist, D1 PAM, Chronic BCR inh)
COc1cc(CN2CCN(S(=O)(=O)c3ccc(NC(C)=O)cc3)CC2)cc(OC)c1OC	Chronic BCR inh inconclusive (no result: D3 antag)
O=c1oc(-c2ccco2)nc2c1cnn2-c1ccccc1	none
CC(=O)[C@@H]1[C@@H]2C(=O)N(C3CCCCC3)C(=O)[C@@H]2C2c3ccccc3C=CN21 (some centres not stated)	Chronic BCR inh inconclusive (no result: DRD3 agonist, D3 antag)
CCC(CO)[n+]1c(C)cc(/C=C2\Sc3ccccc3N2Cc2ccccc2)cc1C (configuration not stated)	D1 antagonist -76, Chronic BCR inh inconclusive
CCn1ncc(CN2CCCC(C(=O)Nc3cccc(-c4cc5ccccc5[nH]4)c3)C2)c1C (configuration not stated)	D1 ag 91, D1 antagonist -51, Chronic BCR inh inconclusive
COC(=O)c1cccc(CN2C(=O)SC(Nc3ccc(C)cc3)C2=O)c1 (configuration not stated)	none
Cc1nnc2ccc(-c3cccc(NC(=O)Cc4cccs4)c3)nn12	Chronic BCR inh inconclusive
O=C(CN1C(=O)NC2(CCCC2)C1=O)OCc1ccccc1	Chronic BCR inh inconclusive
COc1ccc(-c2c(-c3ccccc3)c(C(=O)C(=O)NCCCN(C)C)n3ccc4cc(OC)c(OC)cc4c23)cc1OC	D1 antagonist -47, D3 antag inconclusive
Cc1ccc(NC(=O)C2(C)CCCN2C)cc1C (configuration not stated)	none (no result: D1 ag, D1 antagonist, D1 PAM, Chronic BCR inh)
Oc1ccccc1N=Cc1c(O)ccc2ccccc12	D1 ag 101, Chronic BCR inh inconclusive
CN(C)/C=C(\C(=O)c1ccccc1)c1nnnn1-c1ccccc1	none
O=C1C(=O)N(C2CCNCC2)CCN1Cc1ccccc1	none (no result: Chronic BCR inh, D3 antag)
